Compound activity from PubChem BioAssay.
HT1080 IDH1KD tx: HT-1080 IDH1 knockdown cell toxicity (counter line) | 360,000 compounds, 2% hits | HT-1080 IDH1 knockdown viability, ATP luminescence, 48 h | Potency, µM (series often up to 46.1 µM), for inactives: top-dose activity, negative = toxicity, most hits filed as cytotoxic | AID 686971;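 further: potency means the concentration at half of the fitted maximal effect; 0% = DMSO wells and -100% = cell-free medium wells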
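CellTiter-Glo luminescence after 48 h compound exposure at 37 degrees C of IDH1-knockdown HT-1080 cells in 5% FBS RPMI. %Activity scaled between DMSO wells and cell-free media wells, with curves fitted and assigned curve classes.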
KB-3-1 cytotox: KB-3-1 parental cell cytotoxicity | KB-3-1 viability, CellTiter-Glo ATP luminescence, 72 h | Potency, µM (top dose mostly 46.1 µM), most hits filed as cytotoxic | 400,000 compounds, 1.4% hits | AID 1347075; further: potency means the concentration at half of the fitted maximal effect; nearly all actives have a fitted effect of over 60% in size
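Cytotoxicity in the drug-sensitive parental line KB-3-1 was scored as loss of CellTiter-Glo luminescence following 72 h incubation with compound. Values come from curve fitting of normalized concentration-response data.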
KB-V1 cytotox: KB-V1 MDR subline cytotoxicity; KB-V1 MDR cells viability, CellTiter-Glo, 72 h; Potency, µM (series often up to 46.1 µM), actives largely listed as cytotoxic; 400,000 compounds, 3.4% hits; further: potency means the concentration at half of the fitted maximal effect; nearly all actives have a fitted effect of over 60% in size
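Compound-treated KB-V1 multidrug-resistant cells, 72 h, 37 degrees C; viability by CellTiter-Glo. Fitted qHTS curves give the values.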
HT1080NT lethal: kills 2HG-producing HT-1080-NT fibrosarcoma cells | HT-1080-NT fibrosarcoma viability, CellTiter-Glo ATP luminescence, 48 h | Potency, µM (highest dose often 46.1 µM), for the others: at the highest dose activity, negative = less viability, actives largely listed as cytotoxic | 360,000 compounds, 1.6% hits | AID 686970;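 further: NT is the 2HG producing partner of a matched IDH1 knockdown line; potency means the concentration at half of the fitted maximal effect; 0% = DMSO-treated cells and -100% = media-only wells without cells; nearly all actives have a fitted effect of over 55% in size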
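HT-1080-NT; 750 cells/well; 5% FBS RPMI; 48 h compound, 37 degrees C; CellTiter-Glo luminescence; curve fitting and curve-class assignment.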
IL1B secr inh: inhibitors of inflammasome signaling (IL-1 beta secretion); THP-1 LPS/ATP IL-1B secretion, AlphaLISA, 16 h; stronger effect = lower value; activity change, % at 57.5 µM; 360,000 compounds, 4.7% hits; in the data active means activity change below about -50%; inconclusive means mostly about -30% to -49%
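Secreted IL-1B measured by AlphaLISA bead assay after 16 h compound exposure of THP-1 cells; compounds (final up to 57.5 uM) added 1 h before LPS (250 ng/mL) and ATP (1.25 mM) stimulation; lower signal means less secretion.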
* = called active by the depositor; i = inactive; ? = inconclusive; · = not tested or not shown; [ ] = dose if it differs, or a comment. Hits are enriched below; roughly 8.8% of the tested compounds scored in any of these assays. Unless noted, the call rests on the fitted dose curve; in most records, active means well fitted curve in the direction sought with a large enough effect; inconclusive means small, poorly fitted or top-dose-only effect, or another doubt; inactive means no such curve, though single readings can be large; an effect the other way counts as inactive or inconclusive. Unless noted, on the % scale 0 is the no-effect control and ±100 the full control effect.

SMILES | HT1080 IDH1KD tx | KB-3-1 cytotox | KB-V1 cytotox | HT1080NT lethal | IL1B secr inh
Cc1ccc(-n2nnnc2Sc2nc([N+](=O)[O-])nn2C)cc1 | ? | i | i | ? | -57*
COc1cccc(/C=N/NC(=O)C(=O)NCc2ccco2)c1O | 7.1µM* | i | ? | 8.9µM* | 113
CC(=NCc1ccco1)c1c(O)n(C2CCCCC2)c(=O)[nH]c1=O | 10% | i | 5.8µM* | 8% | 29
C=CCc1cc(Cl)ccc1OCCCNC(C)C | -26% | ? | ? | ? | -59*
CCN1CCN(Cc2c(O)ccc3c2O/C(=C\C=C\c2ccccc2)C3=O)CC1 | ? | 16µM* | ? | ? | -100*
COc1ccc(C(=O)Nc2ccc(S(=O)(=O)Nc3nccnc3OC)cc2)cc1 | 1% | ? | 18µM* | -2% | -14
Cc1ccccc1C(=O)/C(C#N)=N/Nc1c(C)n(C)n(-c2ccccc2)c1=O | ? | i | 0.46µM* | -26% | 0
Cc1cccc(NC(=O)[C@H](Cc2c[nH]c3ccccc23)NC(=O)[C@@H]2Cc3ccccc3CN2)c1 | -27% | 5.8µM* | i | -14% | -1
COc1cc(/C=C/C(=O)c2ccc(O)cc2)ccc1OCC#N | 16% | 6.5µM* | 18µM* | 24% | ?
Cc1cc(C)c2nc(Cl)c(C3NC(=O)c4ccccc4N3)cc2c1 (configuration not stated) | 4% | i | i | 0% | 53
O=C(CSc1nnc(CNC(=O)c2ccccc2)o1)Nc1ccc2c(c1)OCCO2 | -5% | i | ? | -2% | 16
CC1CCCCN1C(=O)CN1C(=O)NC2(CCCCC2C)C1=O (configuration not stated) | -1% | i | ? | -2% | -3
Cc1ccc2[nH]c3c(=O)n(CC(=O)N4CCN(C)CC4)ncc3c2c1 | 3% | i | i | -1% | 2
O=C(CCC(=O)N1CCN(c2cccc(Cl)c2)CC1)N1CCN(c2ccccc2)CC1 | -18% | i | i | -3% | -18
O=C(CCCCn1c(=O)c2ccccc2n(Cc2ccc(F)cc2)c1=O)NCc1ccco1 | -15%[9.24 µM] | 12µM* | 5.8µM* | 18µM* | -4
Cc1ccn(-c2ccc(NC(=O)c3cccs3)cc2)n1 | ? | 21µM* | 12µM* | ? | -5
COC(=O)c1cc2oc(C)cc2n1CC(=O)Nc1ccc(C)cc1C | · | i | i | · | ·
Cc1ccc(-c2cnc(NC(=O)c3cccc(Br)c3)s2)c(C)c1 | -4% | i | ? | -8% | -58*
O=C(O)c1ccc(-n2cncn2)c([N+](=O)[O-])c1 | 1% | i | i | 24% | -1
O=C(c1ccccc1)c1ccc(OCC(O)CN2CCCCC2)cc1 (configuration not stated) | -9% | i | i | -16% | -12
CS(=O)(=O)Nc1ccc(C(=O)CSc2nnc(C3CC3)n2C2CC2)cc1 | 3% | i | i | 5% | -5
Cc1cc(C(=O)O)c2c(=O)n(C)c(=O)n(C)c2n1 | · | i | ? | · | ·
CC(CC(=O)Nc1ncc([N+](=O)[O-])s1)c1ccccc1 (configuration not stated) | ? | i | ? | ? | -63*
COc1cc(NC(=O)CSCC(=O)N(C)C2CCCCC2)cc(OC)c1 | 5% | i | i | 4% | 1
Cc1noc(C)c1COc1cccc(C(=O)Nc2ccc(Br)cc2F)c1 | ? | 6.5µM* | 2.9µM* | ? | -1
SMILES | HT1080 IDH1KD tx | KB-3-1 cytotox | KB-V1 cytotox | HT1080NT lethal | IL1B secr inh
CNC[C@H]1OCc2ccccc2-c2ccccc2C(=O)N([C@@H](C)CO)C[C@H]1C | -2% | i | i | -1% | 9
O=C(CSc1ccc(-c2ccccc2)nn1)Nc1ccc2c(c1)OCCO2 | 0% | i | i | 10% | 16
O=C(Nc1cccn(Cc2ccccc2)c1=O)NC1CCCCC1 | -17% | i | 4.1µM* | 0% | -8
Cc1ccc(C(=O)/C=C/c2ccc(Br)cc2)o1 | -9% | i | i | -22% | -57*
COc1cc(C2=NOC(C(=O)NCc3cccs3)C2)cc(OC)c1OC (configuration not stated) | 7.3µM* | 2.1µM* | 2.6µM* | 5.8µM* | 0
CC(C)(C)c1cc(C(=O)Nc2cccc3ccccc23)ccn1 | -6% | i | i | -1% | -5
COc1ccc(C(C)(NC(C)=O)c2nc(-c3cccc(NC(C)=O)c3)cs2)cc1 (configuration not stated) | 10% | i | i | 23% | 20
CC(=O)Nc1ccc2nc(NC(=O)COc3ccccc3C)sc2c1 | -18% | ? | i | -29% | 4
C/C=C/c1ccc(OCCOc2cccc3cccnc23)c(OC)c1 | -17% | i | i | -18% | -62*
COCCCNC(=O)C(C)n1c2ccccc2c2cnn(C)c(=O)c21 (configuration not stated) | · | i | i | · | ·
CN(C(=O)COC(=O)CCc1c[nH]c2ccccc12)c1ccccc1 | 3% | i | ? | -1% | 0
C=CCN1c2ccccc2Sc2cnccc21 | 2% | i | ? | 0% | ?
c1ccc([C@H]2CN3C(=N2)Sc2ccccc23)cc1 | -3% | i | i | -13% | -1
O=C(COc1ccc(Cl)cc1)Nc1ncc([N+](=O)[O-])s1 | ? | ? | 13µM* | ? | -22
CCc1ccc(CNC(=O)Cc2ccc(NC(=O)N3CCSc4ncccc43)cc2)cc1 | · | i | i | · | ·
CC(C)N1C/C(=C/c2ccsc2)C(=O)/C(=C/c2ccsc2)C1 | ? | 15µM* | ? | ? | -96*
O=C(Nc1ccc(C#Cc2ccccc2)cc1)C1CC1 | · | i | 15µM* | · | ?
C[N+]1(CCCCSc2ccc(O)cc2)CCCCC1 | 0% | 18µM* | i | -15% | 33
COc1ccc(C2=C(C=C(C#N)C#N)C(c3ccccc3C)c3ccccc3O2)cc1OC (configuration not stated) | -14% | i | 15µM* | -5% | -18
CCCn1c(N)c(N(CCOC)C(=O)c2ccc(-c3ccc(Cl)cc3)o2)c(=O)[nH]c1=O | -2% | i | i | -3% | -6
CCOc1cc(Br)ccc1S(=O)(=O)NCc1ccccc1 | -1% | i | 15µM* | 1% | 8
Cc1cc(/N=C/C=C2\N(C)c3ccccc3C2(C)C)n(CCC#N)n1 | 3%[9.24 µM] | i | i | ? | -90*
